Compounds without any hit were thinned out: in the full panel of roughly 83,000, 20% have a hit.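 Method: cells in 96-well plates; compound added at one concentration; 48 h incubation; percent growth measured; values under 10 scored active.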 Values without a mark were called inactive. Active and inactive are the calls of the source.

The subject of this test is SR leukemia. As to the kind of experiment: NCI-60 one-dose screen, 48 h (100 = growth as untreated, 0 = no growth, -100 = all killed). The note with it: 10 µM unless noted. The method, then: Growth inhibition of the SR human tumor cell line is measured as a screen for anti-cancer activity. Cells are grown in 96 well plates and exposed to the test compound for 48 hours. Compounds are tested at a single concentration, which is 10^-5 M for most compounds. The reported endpoint is percent growth (GI% or GIPRCNT), where numbers from 0 - 100% represent growth inhibition, and numbers from -100% - 0 represent cell death. For example, a value of 40 represents 60% growth inhibition. A value of 0 means no net growth occurred over the course of the experiment. A value of -40 indicates 40% of cells at the beginning of the experiment died by the end of the experiment. A value of -100 means all cells are dead at the end of the experiment.
NCI-60 Human Tumor Cell Lines Screen was performed using the standard one-dose NCI protocol, which is described in more detail at https://dtp.cancer.gov/discovery_development/nci-60/default.htm.
Compounds with GIPRCNT values below 10 were considered active. Activity score was based on GIPRCNT using the following formula: […]
Score is 0 for GIPRCNT values of 100 or above, 50 for GIPRCNT values of 0, and 100 for GIPRCNT values of -100.
In the case of `O=C(Cc1cccc(OC(F)(F)F)c1)Nc1ccc(CCCCc2nnc(NC(=O)Cc3ccccn3)s2)nn1`, the growth was 41.3%.
To `CC(C)=CCNc1ncnc2c1ncn2C1OC(CO)C(O)C1O` (stereo not given) belongs 1.23% [1 mM] (active); to `COc1cc(OC)c2sc(-c3ccc(-n4cncc4-c4cc(OC)c(OC)c(OC)c4)cc3)nc2c1`, 17.3%; to `O=[N+]([O-])c1ccc(-c2cn3nc(-c4c[nH]c5ccccc45)sc3n2)cc1`, 92.2%.
To `Cc1ccc(C(=O)Nc2cccc(C#Cc3cccc4[nH]nc(N)c34)c2)cc1C(F)(F)F` belongs 69.3%.
The same measure for `O=C(CCCCCCN1CC(=O)N2[C@H](c3ccc(Cl)cc3)c3[nH]c4ccccc4c3C[C@@H]2C1=O)NO`: 21.6%; for `C=C(C)[C@@H]1CC[C@]2(COC(C)=O)CC[C@]3(C)[C@H](CC[C@@H]4[C@@]5(C)CCCN(C(C)=O)C(C)(C)[C@@H]5CC[C@]43C)[C@@H]12`: -35.6% (active); for `COC(=O)c1c2c(c(C)[n+]([O-])c1C)C(=O)C(NCc1cccc(Cl)c1)=CC2=O`: 9.98% (active).
For the compound `O=C1/C(=C/c2ccccc2F)CN(C(=O)C(Cl)Cl)C/C1=C\c1ccccc1F`, the growth was -11.4% (active).
The same measure for `COc1ccc(/C=C/C(=O)c2cc(OC)c(OC)c(OC)c2)cc1OCC(=O)Nc1nc2ccc(OC(F)(F)F)cc2s1`: 11.6%; for `COc1cc2c(cc1OCCCCN1CCN(C(=S)SCCC(C#N)(c3ccccc3)c3ccccc3)CC1)N=C[C@@H]1CCCN1C2=O`: -44.1% (active).
The same measure for `COc1ccc(C(O)c2cc3c(N)c(C(=O)Nc4cccc(Cl)c4C)sc3nc2C)cc1` (stereo not given): 0.176% (active).
The same measure for `CC(C)CCN(CCC(C)C)CC(O)c1cc2c(c3ccccc13)CCCC2` (stereo not given): 11.8%; for `O=c1c2c3c(sc2n2c(-c4cc(-c5ccccc5)no4)nnc2n1Cc1ccccc1)CCCC3`: 55.7%.
On to `Cc1cc2c(cc1C)N(C(=O)CCl)CC(=O)N2`, for which the growth was -8.95% (active).
Consider `CC(=O)c1ccc(Nc2nccc(-c3ccc4ccccc4c3)n2)cc1`, for which the growth was 42.6%.
To `Ic1ccccc1I` belongs 90.1%; to `CCN(CC)c1ccc(/C=N/NC(=O)Cc2ccc(Nc3ccnc(C(F)(F)F)c3)cc2)c(O)c1`, 19.7%.
To `Cc1nc2c(c(=O)[nH]1)C(c1ccccc1)c1ccc3ccccc3c1O2` (stereo not given) belongs 19.3%.
To `CCN(CC)CCN1C(=O)c2c(c(C)c3c(oc4ccc(OC)cc43)c2C)C1=O` belongs 110%.
With `CCCCC#Cc1c(I)n(C)c(=O)[nH]c1=O`, the growth is -35.9% (active).
`CN(CCC(=O)c1ccccc1)CCC(=O)c1ccccc1`: the growth was 49.9%.
To `CC1(C)CC[C@]2(C(=O)N[C@H](CO)Cc3ccccc3)CC[C@]3(C)C(=CC[C@@H]4[C@@]5(C)CCCNC(C)(C)[C@@H]5CC[C@]43C)[C@@H]2C1` belongs -5.95% (active); to `CSC1=Nc2c(c(C)c(-c3ccccc3)n2CCCC(=O)O)C2=NC(=O)C[C@H](C)N12`, 114%.
To `COc1ccccc1N(C(C)=O)C1=C(Cl)C(=O)c2ccccc2C1=O` belongs -13.9% (active).
The same measure for `C=C1CC[C@@H]2C(C)(C)[C@@H](O)CC[C@@]2(C)[C@@H]1COc1ccc2ccc(=O)oc2c1`: 73.2%; for `Cn1cc(-c2csc(-c3c[nH]c4ccc(F)cc34)n2)c2ccnc(Cl)c21`: 44.4%.
On to `CCOC(=O)C1=C(C)/C(=C\c2[nH]c(C)c(C(=O)OCC)c2C)N=C1C`, for which the growth was 11.9%.
For the compound `Cc1ccc(C2CC(c3nc(-c4ccc(Cl)cc4)oc3C)=NN2C(=O)c2ccncc2)cc1` (stereo not given), the growth was 92.9%.
To `CC1(C)[C@@H](O[C@@H]2OC[C@@H](O[C@@H]3O[C@H](CO)[C@@H](O)[C@H](O)[C@H]3O[C@@H]3OC[C@@H](O)[C@H](O)[C@H]3O)[C@H](O)[C@H]2O[C@@H]2O[C@H](CO)[C@@H](O)[C@H](O)[C@H]2O)CC[C@]2(C)[C@H]3CC[C@]45OC[C@@]6(CC[C@](C)(C=O)C[C@H]64)[C@H](O)C[C@@]5(C)[C@]3(C)CC[C@@H]12` belongs -37% (active); to `NNCCc1ccc(NC(=O)CCCc2ccc(C(=O)Nc3ccccc3N)cc2)cc1`, 55.2%; to `Fc1ccc(Cn2cc(CSc3nc4ccccc4o3)nn2)cc1`, 103%.
To `CS(=O)(=O)c1nnc(-c2ccccc2)s1` belongs 40.3%.
To `COc1ccc(Nc2ncccc2/C=C/C(=O)c2cc(OC)c(OC)c(OC)c2)cc1` belongs -22.4% (active); to `Cc1nn(-c2cc(NC3CCC(O)CC3)c3c(=O)[nH]c(CCC(F)(F)F)cc3c2)c2c1C(=O)CC(C)(C)C2` (stereo not given), 25.9%.
Turning to `Nn1c(=O)c(=O)[nH]c2c(cnn2-c2ccccc2)c1=O`, the growth is 94.5%.
For `CC1(C)N=C(N)N=C(N)N1c1ccc(CCCCc2ccccc2)c(Cl)c1`, the growth is -8.35% (active).
The same measure for `CCc1ccc(CCC(=O)Nc2ncc(Cc3ccccc3)s2)o1`: 22.6%; for `O=S(=O)(NCCCNc1nccc(-c2c(-c3cccc(F)c3)nc3occn23)n1)c1ccc(F)cc1`: 53.8%; for `COc1ccc(CCN(CC(=O)N(CC(N)=O)C2CCC[C@@H]2OCc2ccccc2)C(=O)CN(C(=O)CN(CCc2ccc(Cl)cc2)C(=O)CN(C(=O)CN(C)Cc2ccccc2F)[C@H](C)C2CCCCC2)[C@H](C)C2CCCCC2)cc1OC` (stereo not given in full): -37.1% (active).

Values taken from PubChem BioAssay (NCI).
